# Experimental data from the supplement of paper PMC6411743.
# ± gives the standard deviation of the averaged measurements. The full data set covers some 5,400 targets. This sample favours those with the largest changes.
# Compound: Nc1nc2c(ncn2[C@@H]2O[C@H](COP(=O)(O)OP(=O)(O)OP(=O)(O)O)[C@@H](O)[C@H]2O)c(=O)[nH]1 [guanosine triphosphate]
# Experiment: NP40-soluble protein abundance relative to vehicle (solubility fold change) (ratio); higher = more soluble protein in presence of GTP
# Outline: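 In three independent experiments, Jurkat crude lysate made by Dounce homogenisation was treated for 10 min at room temperature and then 3 min at 37 °C with eight concentrations ranging from 0.1 to 10 mM. It was then solubilised with 0.8% NP40 plus benzonase for 60 min at 4 °C and ultracentrifuged. The supernatant was TMT-labelled for LC-MS/MS, and each value is the fold change against the detergent-processed vehicle for the same replicate, using vsn-normalised intensities.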
# Sequence of UniProt Q6KCM7 (Q6KCM7 whole entry): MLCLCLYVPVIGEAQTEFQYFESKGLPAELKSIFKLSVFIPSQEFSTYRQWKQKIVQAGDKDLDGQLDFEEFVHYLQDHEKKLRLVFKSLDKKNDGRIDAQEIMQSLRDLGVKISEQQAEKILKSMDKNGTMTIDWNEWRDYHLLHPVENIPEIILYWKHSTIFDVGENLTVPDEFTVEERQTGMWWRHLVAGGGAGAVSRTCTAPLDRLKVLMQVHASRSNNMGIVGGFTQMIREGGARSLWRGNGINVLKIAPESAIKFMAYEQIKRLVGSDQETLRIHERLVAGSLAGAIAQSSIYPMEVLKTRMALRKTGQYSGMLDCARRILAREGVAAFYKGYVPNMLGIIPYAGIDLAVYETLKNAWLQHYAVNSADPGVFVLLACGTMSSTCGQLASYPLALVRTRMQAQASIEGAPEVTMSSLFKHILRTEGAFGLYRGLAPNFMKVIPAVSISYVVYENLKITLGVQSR
# Sequence of UniProt Q14676 (Q14676 whole entry): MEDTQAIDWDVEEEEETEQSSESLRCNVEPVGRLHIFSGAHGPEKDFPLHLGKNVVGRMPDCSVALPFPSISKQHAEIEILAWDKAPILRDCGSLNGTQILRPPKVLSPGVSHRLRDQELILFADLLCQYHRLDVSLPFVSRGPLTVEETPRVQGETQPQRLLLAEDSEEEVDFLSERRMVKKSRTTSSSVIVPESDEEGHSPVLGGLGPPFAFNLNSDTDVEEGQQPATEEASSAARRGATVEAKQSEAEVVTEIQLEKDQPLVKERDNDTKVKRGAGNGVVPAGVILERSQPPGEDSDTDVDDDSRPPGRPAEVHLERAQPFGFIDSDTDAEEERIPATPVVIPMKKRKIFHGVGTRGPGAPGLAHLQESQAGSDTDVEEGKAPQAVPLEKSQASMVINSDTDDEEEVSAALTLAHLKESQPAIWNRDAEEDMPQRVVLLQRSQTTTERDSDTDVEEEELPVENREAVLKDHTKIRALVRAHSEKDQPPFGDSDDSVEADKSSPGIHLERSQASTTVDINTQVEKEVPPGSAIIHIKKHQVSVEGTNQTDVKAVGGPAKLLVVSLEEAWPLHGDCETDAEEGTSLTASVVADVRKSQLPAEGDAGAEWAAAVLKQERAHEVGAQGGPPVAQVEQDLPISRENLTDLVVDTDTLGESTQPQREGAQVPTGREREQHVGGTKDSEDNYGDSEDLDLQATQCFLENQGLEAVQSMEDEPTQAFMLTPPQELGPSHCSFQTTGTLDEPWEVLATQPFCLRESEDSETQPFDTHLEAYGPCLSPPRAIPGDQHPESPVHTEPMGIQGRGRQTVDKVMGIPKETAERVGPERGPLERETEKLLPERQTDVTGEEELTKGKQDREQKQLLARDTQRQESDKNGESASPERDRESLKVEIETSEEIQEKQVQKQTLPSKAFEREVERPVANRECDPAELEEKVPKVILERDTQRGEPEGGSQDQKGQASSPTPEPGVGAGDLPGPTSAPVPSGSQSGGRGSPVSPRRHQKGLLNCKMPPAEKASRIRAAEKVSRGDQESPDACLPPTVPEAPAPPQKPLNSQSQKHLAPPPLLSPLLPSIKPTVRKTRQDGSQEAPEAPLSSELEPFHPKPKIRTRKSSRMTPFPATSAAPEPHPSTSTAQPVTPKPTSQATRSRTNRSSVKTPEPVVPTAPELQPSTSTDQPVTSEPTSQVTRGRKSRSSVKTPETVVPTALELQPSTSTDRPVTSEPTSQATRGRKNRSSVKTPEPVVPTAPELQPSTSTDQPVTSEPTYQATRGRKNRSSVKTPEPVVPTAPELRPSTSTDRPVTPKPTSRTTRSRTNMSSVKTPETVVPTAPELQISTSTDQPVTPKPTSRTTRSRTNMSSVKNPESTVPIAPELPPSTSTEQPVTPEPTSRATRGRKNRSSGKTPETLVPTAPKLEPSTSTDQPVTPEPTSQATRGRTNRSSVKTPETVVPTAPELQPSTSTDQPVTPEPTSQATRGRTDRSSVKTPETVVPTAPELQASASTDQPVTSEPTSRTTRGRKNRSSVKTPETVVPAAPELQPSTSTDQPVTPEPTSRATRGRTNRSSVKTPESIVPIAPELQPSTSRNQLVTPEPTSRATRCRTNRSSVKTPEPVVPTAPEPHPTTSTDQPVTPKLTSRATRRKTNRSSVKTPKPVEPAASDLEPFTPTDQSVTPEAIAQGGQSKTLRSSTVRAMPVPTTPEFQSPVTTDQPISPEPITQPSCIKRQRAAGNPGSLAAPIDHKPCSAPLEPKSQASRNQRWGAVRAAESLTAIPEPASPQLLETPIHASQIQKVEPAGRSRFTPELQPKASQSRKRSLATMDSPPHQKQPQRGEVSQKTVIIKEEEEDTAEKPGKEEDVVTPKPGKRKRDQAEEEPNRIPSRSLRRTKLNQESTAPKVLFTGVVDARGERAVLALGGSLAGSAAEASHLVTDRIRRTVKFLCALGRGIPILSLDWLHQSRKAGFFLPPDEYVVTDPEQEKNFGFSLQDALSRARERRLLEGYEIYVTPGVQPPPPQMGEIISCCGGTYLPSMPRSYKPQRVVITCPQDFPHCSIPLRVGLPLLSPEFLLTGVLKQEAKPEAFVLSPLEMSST
# Sequence of UniProt P78563 (P78563 whole entry): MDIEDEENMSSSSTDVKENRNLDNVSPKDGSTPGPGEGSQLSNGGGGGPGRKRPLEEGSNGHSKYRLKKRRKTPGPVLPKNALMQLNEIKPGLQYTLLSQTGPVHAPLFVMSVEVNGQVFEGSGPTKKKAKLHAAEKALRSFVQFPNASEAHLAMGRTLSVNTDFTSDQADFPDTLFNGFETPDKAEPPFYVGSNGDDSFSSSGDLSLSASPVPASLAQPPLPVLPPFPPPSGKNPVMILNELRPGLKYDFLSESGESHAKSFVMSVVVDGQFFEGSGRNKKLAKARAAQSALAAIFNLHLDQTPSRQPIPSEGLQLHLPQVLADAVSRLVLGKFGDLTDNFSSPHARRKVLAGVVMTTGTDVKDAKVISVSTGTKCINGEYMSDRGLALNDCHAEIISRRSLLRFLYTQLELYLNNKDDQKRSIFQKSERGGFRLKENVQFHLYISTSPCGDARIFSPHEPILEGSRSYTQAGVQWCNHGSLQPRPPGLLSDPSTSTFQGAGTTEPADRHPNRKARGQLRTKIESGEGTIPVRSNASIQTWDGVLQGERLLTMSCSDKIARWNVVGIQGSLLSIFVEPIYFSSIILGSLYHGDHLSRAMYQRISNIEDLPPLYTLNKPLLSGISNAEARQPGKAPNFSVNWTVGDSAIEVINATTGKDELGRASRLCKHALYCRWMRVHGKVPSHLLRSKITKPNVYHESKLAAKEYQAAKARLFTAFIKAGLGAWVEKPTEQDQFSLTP
# Sequence of UniProt Q13427 (Q13427 whole entry, one chain of several): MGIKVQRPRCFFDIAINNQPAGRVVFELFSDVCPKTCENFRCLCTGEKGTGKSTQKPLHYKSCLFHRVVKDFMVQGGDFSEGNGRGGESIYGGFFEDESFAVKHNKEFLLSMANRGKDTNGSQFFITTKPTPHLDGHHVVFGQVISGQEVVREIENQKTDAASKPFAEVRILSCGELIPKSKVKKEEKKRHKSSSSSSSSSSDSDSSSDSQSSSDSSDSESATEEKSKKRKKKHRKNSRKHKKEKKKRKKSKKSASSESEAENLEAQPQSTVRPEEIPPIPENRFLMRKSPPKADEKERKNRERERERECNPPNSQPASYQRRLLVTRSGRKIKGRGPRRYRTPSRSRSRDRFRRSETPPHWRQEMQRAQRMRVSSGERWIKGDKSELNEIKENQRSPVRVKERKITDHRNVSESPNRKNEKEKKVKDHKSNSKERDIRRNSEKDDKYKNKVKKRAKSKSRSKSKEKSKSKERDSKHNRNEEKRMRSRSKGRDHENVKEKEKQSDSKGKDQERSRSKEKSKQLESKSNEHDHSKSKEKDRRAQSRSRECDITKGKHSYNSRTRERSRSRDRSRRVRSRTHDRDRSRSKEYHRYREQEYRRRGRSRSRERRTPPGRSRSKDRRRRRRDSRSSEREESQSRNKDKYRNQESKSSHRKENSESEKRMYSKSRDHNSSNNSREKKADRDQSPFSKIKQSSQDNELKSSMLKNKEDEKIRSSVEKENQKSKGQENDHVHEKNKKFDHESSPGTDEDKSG
# Sequence of UniProt Q00653 (Q00653 whole entry): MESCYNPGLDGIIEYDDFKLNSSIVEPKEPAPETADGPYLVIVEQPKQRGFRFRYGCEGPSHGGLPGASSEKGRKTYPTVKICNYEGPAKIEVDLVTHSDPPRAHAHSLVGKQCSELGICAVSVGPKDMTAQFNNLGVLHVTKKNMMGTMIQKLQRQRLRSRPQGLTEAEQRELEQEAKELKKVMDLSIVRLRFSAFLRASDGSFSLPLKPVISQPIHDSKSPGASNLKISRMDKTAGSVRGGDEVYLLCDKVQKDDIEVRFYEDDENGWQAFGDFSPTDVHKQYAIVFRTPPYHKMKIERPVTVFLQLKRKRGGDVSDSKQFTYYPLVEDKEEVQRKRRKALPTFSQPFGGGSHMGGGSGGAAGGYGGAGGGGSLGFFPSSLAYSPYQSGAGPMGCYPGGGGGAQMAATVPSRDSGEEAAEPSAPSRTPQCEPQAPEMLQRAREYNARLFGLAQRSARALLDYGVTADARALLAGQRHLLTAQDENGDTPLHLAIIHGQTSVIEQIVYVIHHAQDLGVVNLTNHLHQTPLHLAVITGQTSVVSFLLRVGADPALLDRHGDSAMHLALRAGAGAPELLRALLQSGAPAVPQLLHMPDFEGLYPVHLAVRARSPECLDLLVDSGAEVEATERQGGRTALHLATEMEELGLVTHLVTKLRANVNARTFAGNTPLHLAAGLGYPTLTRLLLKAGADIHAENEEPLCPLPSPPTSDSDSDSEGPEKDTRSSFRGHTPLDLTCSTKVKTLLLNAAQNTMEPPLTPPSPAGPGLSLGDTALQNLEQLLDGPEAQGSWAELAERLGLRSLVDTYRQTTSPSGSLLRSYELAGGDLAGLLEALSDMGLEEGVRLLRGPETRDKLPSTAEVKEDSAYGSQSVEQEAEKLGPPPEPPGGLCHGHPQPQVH
Target,NP40-soluble protein abundance (concentration: 0.1mM),NP40-soluble protein abundance (concentration: 0.5mM),NP40-soluble protein abundance (concentration: 1mM),NP40-soluble protein abundance (concentration: 2mM),NP40-soluble protein abundance (concentration: 4mM),NP40-soluble protein abundance (concentration: 6mM),NP40-soluble protein abundance (concentration: 8mM),NP40-soluble protein abundance (concentration: 10mM)
UniProt Q8N766|Q8N766-2|Q8N766-3|Q8N766-4,1.01 ± 0.055,1.03 ± 0.1,0.938 ± 0.046,0.964 ± 0.12,0.951 ± 0.098,0.926 ± 0.093,0.901 ± 0.015,0.897 ± 0.063
UniProt Q13427|E9PG73,0.978 ± 0.092,1.11 ± 0.12,1.18 ± 0.13,1.16 ± 0.098,1.09 ± 0.13,1.12 ± 0.12,1.21 ± 0.18,1.2 ± 0.2
UniProt P55884|P55884-2,1.02 ± 0.042,1.07 ± 0.056,1.03 ± 0.068,1.14 ± 0.18,1.29 ± 0.26,1.46 ± 0.33,1.55 ± 0.34,1.75 ± 0.36
ZC3H13 (UniProt Q5T200),1.01 ± 0.055,1.02 ± 0.063,1.07 ± 0.054,1.08 ± 0.063,1.12 ± 0.059,1.12 ± 0.055,1.24 ± 0.099,1.18 ± 0.1
UniProt Q14789|Q14789-2,1 ± 0.019,0.984 ± 0.041,1.02 ± 0.022,0.989 ± 0.049,0.993 ± 0.026,1 ± 0.035,1.02 ± 0.046,1.01 ± 0.051
UniProt Q63HQ0,0.923 ± 0.075,0.935 ± 0.056,0.951 ± 0.099,0.911 ± 0.13,1.02 ± 0.16,0.961 ± 0.12,0.952 ± 0.091,0.972 ± 0.11
LARP1 (UniProt Q6PKG0),1.02 ± 0.039,1.11 ± 0.06,1.32 ± 0.1,1.46 ± 0.11,1.66 ± 0.16,1.78 ± 0.17,1.88 ± 0.22,1.99 ± 0.22
UniProt P62879,0.978 ± 0.035,1.01 ± 0.064,0.917 ± 0.031,0.947 ± 0.074,0.924 ± 0.05,0.937 ± 0.054,0.913 ± 0.048,0.893 ± 0.09
SLC25A24 (UniProt Q6NUK1),0.934 ± 0.055,0.93 ± 0.033,0.857 ± 0.039,0.854 ± 0.014,0.837 ± 0.026,0.845 ± 0.024,0.809 ± 0.061,0.817 ± 0.057
UniProt Q8WUQ7|Q8WUQ7-2,0.975 ± 0.11,1.02 ± 0.12,0.967 ± 0.13,1.02 ± 0.14,1.09 ± 0.13,1.12 ± 0.095,1.12 ± 0.03,1.19 ± 0.11
UniProt Q04656|Q04656-2|Q04656-3|Q04656-5,1.01 ± 0.13,1.01 ± 0.059,0.971 ± 0.096,1.01 ± 0.079,0.951 ± 0.052,1.02 ± 0.015,0.972 ± 0.11,0.924 ± 0.087
UniProt Q00653|Q00653-4,0.995 ± 0.032,0.997 ± 0.021,0.959 ± 0.013,0.955 ± 0.037,0.96 ± 0.048,0.931 ± 0.016,0.966 ± 0.04,0.94 ± 0.045
UniProt Q13428|Q13428-3|Q13428-4|Q13428-7,0.975 ± 0.096,1.01 ± 0.085,1.09 ± 0.12,1.09 ± 0.15,1.11 ± 0.16,1.13 ± 0.14,1.17 ± 0.17,1.23 ± 0.23
UniProt Q7L5D6|Q7L5D6-2,1.03 ± 0.056,0.98 ± 0.091,0.94 ± 0.047,0.975 ± 0.11,0.963 ± 0.12,0.986 ± 0.1,0.868 ± 0.053,0.887 ± 0.12
HNRNPA0 (UniProt Q13151),0.975 ± 0.038,1 ± 0.024,1 ± 0.038,0.989 ± 0.05,0.967 ± 0.035,1 ± 0.046,1.01 ± 0.052,0.986 ± 0.058
UniProt P78563|P78563-2|P78563-3|P78563-4|P78563-5|P78563-6,1.05 ± 0.12,1.03 ± 0.13,1.007 ± 0.0033,1.07 ± 0.053,1.11 ± 0.044,1.16 ± 0.062,1.15 ± 0.031,1.16 ± 0.1
UniProt P60228,1.09 ± 0.046,1.08 ± 0.061,1.05 ± 0.098,1.14 ± 0.17,1.32 ± 0.27,1.44 ± 0.33,1.58 ± 0.3,1.75 ± 0.38
UniProt Q5K651|C9JKF1,1.04 ± 0.017,1.07 ± 0.021,0.998 ± 0.025,1.01 ± 0.062,0.968 ± 0.083,0.959 ± 0.047,0.985 ± 0.045,0.949 ± 0.088
UniProt Q86V81,0.939 ± 0.019,0.943 ± 0.079,1.12 ± 0.036,1.25 ± 0.097,1.5 ± 0.047,1.73 ± 0.054,1.95 ± 0.1,2.52 ± 0.13
UniProt P60891,1.03 ± 0.072,1.15 ± 0.18,1.18 ± 0.22,1.26 ± 0.25,1.29 ± 0.23,1.3 ± 0.28,1.28 ± 0.27,1.26 ± 0.23
UniProt Q8WUF8|Q8WUF8-3,1.03 ± 0.14,1.03 ± 0.051,0.978 ± 0.14,1 ± 0.044,0.966 ± 0.028,1.01 ± 0.014,0.959 ± 0.021,0.99 ± 0.023
UniProt Q53EL6|Q53EL6-2,0.992 ± 0.14,1.08 ± 0.18,1.12 ± 0.24,1.23 ± 0.34,1.45 ± 0.45,1.66 ± 0.47,1.81 ± 0.48,2.16 ± 0.58
CUL4A (UniProt Q13619),1.07 ± 0.041,1.09 ± 0.077,1.02 ± 0.045,1.03 ± 0.11,0.989 ± 0.09,0.987 ± 0.076,0.987 ± 0.061,0.934 ± 0.042
UniProt Q6KCM7|Q6KCM7-2|Q6KCM7-3|Q6KCM7-4|Q6KCM7-5|Q6KCM7-6,1.12 ± 0.041,1.08 ± 0.034,1.06 ± 0.058,1.04 ± 0.016,1.04 ± 0.066,1.019 ± 0.0034,0.982 ± 0.061,0.989 ± 0.098
MDC1 (UniProt Q14676),1.1 ± 0.024,1.14 ± 0.042,1.23 ± 0.053,1.41 ± 0.11,1.66 ± 0.17,1.77 ± 0.21,1.86 ± 0.29,1.92 ± 0.36
UniProt Q7Z3B4|Q7Z3B4-3,1.02 ± 0.051,1 ± 0.021,1 ± 0.038,1.01 ± 0.032,1.06 ± 0.062,1.07 ± 0.065,1.12 ± 0.055,1.18 ± 0.092
UniProt Q7Z7K6|Q7Z7K6-3,1.09 ± 0.035,1.08 ± 0.071,1.16 ± 0.013,1.37 ± 0.071,1.69 ± 0.2,2.01 ± 0.27,2.24 ± 0.32,3.21 ± 0.43
UniProt Q10567|Q10567-2|Q10567-3,0.918 ± 0.056,0.927 ± 0.032,0.956 ± 0.054,0.943 ± 0.044,0.954 ± 0.04,0.919 ± 0.051,0.921 ± 0.05,0.924 ± 0.054
